Mac1 fbg inh: inhibitors of CD11b/CD18 adhesion to fibrinogen, primary screen, K562 cells, luminescence. Integrin beta-2 (Homo sapiens) + Integrin alpha-M (Homo sapiens), P05107+P11215. ATPlite luminescence; Mn2+ added to activate the integrin. inhibition, % at 10 µM. actives 0.54% (n = 93,000);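 active = primary inhibition of 50% or more at 10 µM, then 40% or more on retest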
Candida biofilm: clotrimazole potentiators killing Candida biofilms, primary screen, with clotrimazole, Alamar Blue; C. albicans biofilm + clotrimazole; inhibition, % at 6 µM; actives 0.14% (n = 85,000); AID 834, 2007;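 active = inhibition above 20%; inactive = inhibition below 20%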;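 also: preformed 24 hr biofilms exposed to compound for 48 hr; 0% = biofilm without compound and 100% = blank killed by clotrimazole plus chlorhexidine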
PLK1 kinase inh: human PLK1 kinase inhibitors, primary screen, biochemical, TR-FRET; Serine/threonine-protein kinase PLK1 (Homo sapiens), P53350; recombinant PLK1 kinase, TR-FRET peptide phosphorylation; inhibition, % at 10 µM; actives 0.53% (n = 97,000); AID 619, 2007;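 active = inhibition of 50% or more in the single-concentration screen; inactive = inhibition below 50%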;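 also: 0% = DMSO max control and 100% = H-89 dihydrochloride min control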
PLK1 PBD inh: Plk1 polo box domain binding inhibitors, primary screen, biochemical, fluorescence polarization; Plk1 PBD phosphopeptide binding; Serine/threonine-protein kinase PLK1 (Homo sapiens), P53350; inhibition, %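 (tested at about 20 µM)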; actives 0.13% (n = 97,000); AID 693, 2007; in the data active = inhibition above about 34%, passing the limit was not always enough
CD11b adhes enh: enhancers of CD11b/CD18 adhesion to fibrinogen, primary screen, K562 cells, luminescence. AID 1499, 2009. ATPlite luminescence. activation, % at 10 µM. actives 0.07% (n = 93,000). Integrin beta-2 (Homo sapiens) + Integrin alpha-M (Homo sapiens), P05107+P11215;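 active = 10 µM primary screen giving 50% or more activity, confirmed by 40% or more on retest at that dose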
PLK1 confirm: PLK1 kinase activity inhibitors, confirmation, biochemical, TR-FRET, duplicate runs; AID 744, 2007; actives 20% (n = 210); inhibition, % at 10 µM; recombinant PLK1 kinase, TR-FRET peptide phosphorylation; shares compounds with PLK1 kinase inh;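 active = inhibition at or above 50% in each of two repeat confirmation tests; inconclusive = one repeat below 50% inhibition, the other above; inactive = both repeats at or below 50% inhibition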;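 also: 0% = DMSO max control and 100% = H-89 kinase-blocked min control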
Plk1 interf: compound interference with Plk1 assay readout, artefact control for Plk1 kinase inhibitor project, biochemical, TR-FRET, compound added post-reaction; shares compounds with PLK1 kinase inh; inhibition (interference), % at 10 µM; 210 tested, under 10 active;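 active = both duplicate runs show 50% or greater inhibition; inconclusive = only one duplicate run shows over 50% inhibition; inactive = both runs show under 50% inhibition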;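 also: 0% = DMSO max control and 100% = H-89 min control inhibited reaction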
Numbers without * were called inactive. A selection: hits, their analogues and other compounds. The true share with any hit is near 1.1%.

Screening CCOCC(=O)Nc1nnc(COCC)s1 returned Mac1 fbg inh -14, Candida biofilm 6, PLK1 kinase inh -7, PLK1 PBD inh -45 and CD11b adhes enh 5.
For O=C(O)C1CCCCC1C(=O)NCc1cn2ccccc2n1 (stereo not given) the results were Mac1 fbg inh -8, Candida biofilm 9, PLK1 kinase inh 71*, PLK1 PBD inh 41, CD11b adhes enh -8, PLK1 confirm -5 and Plk1 interf -49.
O=C(OC(C(=O)Nc1cccc(C(F)(F)F)c1)c1ccccc1)C1CCCCC1 (stereo not given) was read as Mac1 fbg inh 79 and CD11b adhes enh -4.
`Cc1ccccc1-c1nc(-c2cccnc2)no1` gave Mac1 fbg inh 1, Candida biofilm 6, PLK1 kinase inh 96*, PLK1 PBD inh -37, CD11b adhes enh -1, PLK1 confirm -1 and Plk1 interf -61.
CCCc1cc(C(N)=O)c(NC(=O)c2ccco2)s1 was read as Mac1 fbg inh -16, Candida biofilm 6, PLK1 kinase inh 127*, PLK1 PBD inh 4, CD11b adhes enh -7, PLK1 confirm -2 and Plk1 interf -51.
Screening CCOC(=O)N1CCN(C(=O)CS(=O)Cc2nc(-c3cccc(C)c3)oc2C)CC1 (stereo not given) returned Mac1 fbg inh -14, Candida biofilm -10, PLK1 kinase inh 75*, PLK1 PBD inh -11, CD11b adhes enh 1, PLK1 confirm -8 and Plk1 interf -48.
Screening Cc1ccc(-c2csc(NC(=O)c3cccc(N4C(=O)CCC4=O)c3)n2)o1 returned Candida biofilm -5, PLK1 kinase inh 67* and PLK1 PBD inh 9.
Cc1ccccc1-c1nc(CS(=O)CC(=O)NCc2ccccc2)c(C)o1 (stereo not given) was read as Mac1 fbg inh -7, Candida biofilm 6, PLK1 kinase inh 79*, PLK1 PBD inh -6, CD11b adhes enh 5, PLK1 confirm -17 and Plk1 interf -54.
Screening Cc1ccc(Nc2ncnc3nc[nH]c23)cc1Cl returned Mac1 fbg inh 13, Candida biofilm 3, PLK1 kinase inh 76*, PLK1 PBD inh -6, CD11b adhes enh 2, PLK1 confirm 36 and Plk1 interf -56.
For CN(CC(=O)Nc1cccc2ccccc12)C(=O)/C=C/c1cccs1 the results were Mac1 fbg inh 4 and CD11b adhes enh 0.
For Cc1ccc2nc(N(CCCN(C)C)C(=O)c3sc4ccccc4c3Cl)sc2c1 the results were Mac1 fbg inh 35 and CD11b adhes enh 3.
`CC(Oc1ccc(Cl)cc1Cl)C(=O)NCCCN1CCOCC1` (stereo not given) gave Mac1 fbg inh 3, Candida biofilm -1, PLK1 kinase inh 74*, PLK1 PBD inh 14, CD11b adhes enh 0, PLK1 confirm -13 and Plk1 interf -48.
Screening Cc1oc(-c2ccc(Cl)cc2)nc1CN1CCCC(C(=O)NCCCN2CCCC2=O)C1 (stereo not given) returned Mac1 fbg inh -4, Candida biofilm 15, PLK1 kinase inh 73*, PLK1 PBD inh -34, CD11b adhes enh 2, PLK1 confirm -10 and Plk1 interf -56.
For COc1ccc(Cc2nnc3n2N=C(c2cc4ccccc4o2)CS3)cc1OC the results were Candida biofilm 9, PLK1 kinase inh -16 and PLK1 PBD inh 4.
For C=CCSC(=C(C#N)C#N)c1cc2c([nH]1)CCCC2 the results were Mac1 fbg inh 103, Candida biofilm -5, PLK1 kinase inh -3, PLK1 PBD inh -7 and CD11b adhes enh -10.
c1ccc2nc3c(nc2c1)c1ccccc1n3CCN1CCOCC1 was read as Mac1 fbg inh -34, Candida biofilm 2, PLK1 kinase inh -18, PLK1 PBD inh 0 and CD11b adhes enh 5.
Screening O=c1[nH]cnc2scc(-c3cccs3)c12 returned Candida biofilm -1, PLK1 kinase inh 73*, PLK1 PBD inh 1, PLK1 confirm 65* and Plk1 interf -49.
CCOC(=O)C1CCCN(c2c(NCc3ccco3)c(=O)c2=O)C1 (stereo not given) was read as Mac1 fbg inh 14, Candida biofilm 2 and CD11b adhes enh 6.
CC1CCN(c2ncnc3c2cnn3-c2ccccc2)CC1 was read as Mac1 fbg inh 4, Candida biofilm 4, PLK1 kinase inh 75*, PLK1 PBD inh -50, CD11b adhes enh -2, PLK1 confirm -4 and Plk1 interf -54.
Screening NC(=O)c1ccc(C(F)(F)F)n(Cc2ccc(Cl)cc2)c1=O returned Mac1 fbg inh -10, PLK1 kinase inh 81*, PLK1 PBD inh -19, CD11b adhes enh -1, PLK1 confirm 56* and Plk1 interf -49.
Screening O=C(Oc1cccc(NC(=O)c2ccco2)c1)c1ccc(Br)c(S(=O)(=O)N2CCCCC2)c1 returned Mac1 fbg inh 8, Candida biofilm 5, PLK1 kinase inh -3, PLK1 PBD inh -31 and CD11b adhes enh 9.
For Cc1cccc(Cn2c(N3CCc4ccccc4C3)nc3c2c(=O)[nH]c(=O)n3C)c1 the results were Mac1 fbg inh -17, Candida biofilm 0, PLK1 kinase inh -3, PLK1 PBD inh 17 and CD11b adhes enh 38.
`Cc1oc2ncnc(N)c2c1C` gave Mac1 fbg inh -5, Candida biofilm -2, PLK1 kinase inh 76*, PLK1 PBD inh -43, CD11b adhes enh -1, PLK1 confirm 68* and Plk1 interf -52.
`COc1ccccc1Nc1nc(N)nc(CN2CCOCC2)n1` gave Mac1 fbg inh -10, Candida biofilm 10, PLK1 kinase inh 72*, PLK1 PBD inh 23, CD11b adhes enh 0, PLK1 confirm -8 and Plk1 interf -52.
For N#C/C(=N\Nc1c(Cl)cccc1Cl)C(=O)NN the results were Mac1 fbg inh 7, PLK1 kinase inh 79*, PLK1 PBD inh 2, CD11b adhes enh -1, PLK1 confirm 77* and Plk1 interf -58.
For Cc1ccc(CNc2ccc(N3CCOCC3)cc2)s1 the results were Mac1 fbg inh 4, Candida biofilm 4, PLK1 kinase inh -3, PLK1 PBD inh -2 and CD11b adhes enh -3.
